Shown are actives, neighbours in structure and some others; about 2.6% of the full set was active somewhere.
Cruzain inh noDet: qHTS Assay for Promiscuous and Specific Inhibitors of Cruzain (without detergent) | 200,000 tested, 2.3% active | Cruzipain (Trypanosoma cruzi), P25779 | Potency, µM, for the others: max response, negative = inhibition, actives largely listed as inhibitors | purified cruzain, Z-FR-AMC fluorescence, no detergent;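 also: plate controls were enzyme without inhibitor for no effect and buffer without enzyme for full effect; nearly all actives have a fitted effect of over 40% in size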
Target sequence (P25779 123-467 limits assumed): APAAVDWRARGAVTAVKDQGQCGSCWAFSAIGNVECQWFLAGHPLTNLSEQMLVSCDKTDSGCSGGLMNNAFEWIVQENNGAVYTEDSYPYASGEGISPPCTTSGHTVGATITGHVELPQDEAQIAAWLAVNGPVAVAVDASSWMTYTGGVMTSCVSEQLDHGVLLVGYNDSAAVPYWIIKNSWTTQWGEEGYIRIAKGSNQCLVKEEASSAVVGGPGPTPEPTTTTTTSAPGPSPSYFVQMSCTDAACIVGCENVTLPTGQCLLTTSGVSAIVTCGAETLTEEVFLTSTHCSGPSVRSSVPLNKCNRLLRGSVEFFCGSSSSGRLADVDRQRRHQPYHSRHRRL
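Detergent-free condition (0.00005% Triton X-100) in acetate buffer pH 5.5 with DTT. 1.5 nM enzyme and compound were pre-mixed 15 min, then 2 uM Z-FR-AMC substrate added; reaction progress from fluorescence change between first and third reads (60 s).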
Cruzain inh Det: qHTS Assay for Promiscuous and Specific Inhibitors of Cruzain (with detergent). Cruzipain (Trypanosoma cruzi), P25779. purified cruzain, Z-FR-AMC fluorescence, 0.01% Triton. 200,000 tested, 0.43% active. AID 1478, 2009. Potency, µM, for the others: max response, negative = inhibition, usual class: inhibitors;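 also: plate controls were neutral wells for no effect and buffer without enzyme for full effect; nearly all actives have a fitted effect of over 40% in size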
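Purified cruzain (1.5 nM final) was preincubated with compounds for 15 min at room temperature in 100 mM sodium acetate pH 5.5, 5 mM DTT, 0.01% Triton X-100. Reaction started with 2 uM Z-FR-AMC; AMC fluorescence change over 60 s gave activity.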
Active calls of the source: *; ? = inconclusive. Calls follow the shape of the dose curve; as a rule, active = well fitted curve in the direction sought with a large enough effect; inconclusive = small, poorly fitted or top-dose-only effect, or another doubt; inactive = no such curve, though single readings can be large; an effect the other way counts as inactive or inconclusive. Potency is read from the fitted curve at half-maximal effect.

SMILES	Cruzain inh noDet	Cruzain inh Det
COc1cccc(-c2nc(CS(=O)CC(=O)N3CCN(c4cccc(C(F)(F)F)c4)CC3)c(C)o2)c1 (stereo not drawn)	?	-11.8%
COc1ccc(/C=C/c2ccncc2)c2ccccc12	-0.5%	-3.4%
Cc1ccc(-n2ncc3c(N4CCN(Cc5ccccc5)CC4)ncnc32)cc1Cl	-8.5%	0.3%
Cc1ccc(S(=O)(=O)NC(=O)c2ccc(-c3ccc(C)c4ccccc34)o2)cc1	8.3%	25.1µM*
COc1ccc([N+](=O)[O-])cc1NC(=O)Nc1ccccc1	-0.1%	-8.4%
CCCC[N+](=O)[O-]	0.6%	11.8%
COc1ccc(-n2cc(-c3ccccc3)c3c(NC4CCCC4)ncnc32)cc1	3.8%	-0.9%
CCOc1ccccc1CNC(=O)CN(c1ccc(C)cc1)S(=O)(=O)N(C)C	5.4%	2.9%
CC(C)[C@H](N=Cc1ccccc1O)C(=O)O	5.8%	-0.2%
CCCOC(=O)c1c(NC(=O)C2c3ccccc3Oc3ccccc32)sc2c1CCCC2	25.1µM*	-3.9%
COc1ccccc1CNC(=O)c1ccc2c(c1)CCN2S(=O)(=O)c1ccc(Cl)cc1	?	-0.2%
Nn1c(SCC(=O)Nc2ccccc2F)nc2ccccc2c1=O	-4.7%	-1.6%
CC(=O)c1ccc(NC(=O)c2ccc3nc(-c4ccco4)c(-c4ccco4)nc3c2)cc1	?	14.1µM*
CC1CCN(S(=O)(=O)c2cc(C(=O)NCCc3ccccc3)n(C)c2)CC1	11.2%	-4.7%
Cc1ccccc1Nc1nc(=O)c2cc([N+](=O)[O-])ccc2s1	-17.8%	-0.8%
CCOc1ccc(NC(=O)c2sc3nc4c(c(-c5ccc(OC)cc5)c3c2N)C(=O)CC(C)(C)C4)cc1	-17.8%	-1.6%
CCOc1ccc(-c2nnn(CC(=O)NCCc3c[nH]c4ccccc34)n2)cc1	-16.6%	-7.6%
Cc1ccc(Cl)cc1NC(=O)C(Cc1ccccc1)NS(=O)(=O)c1cccc2nsnc12 (stereo not drawn)	25.1µM*	-4.3%
Cc1cccc(-c2cc(-c3ccccc3)nc(SCC(=O)Nc3ccccc3)c2C#N)c1	12.2%	1.1%
COc1c(Cl)cc(Cl)cc1/C=C/C(=O)c1ccc(NC(=O)c2cccs2)cc1	31.6µM*	-2.8%
c1ccc2[nH]c(CSc3ncnc4c3oc3ccccc34)nc2c1	15.8µM*	?
COc1cccc(CNC(=O)Cn2cc3c(n2)-c2c(oc(C(=O)N4CCOCC4)c2C)CC3)c1	5.8%	-0.5%
CCCC1=Nc2cc(C(=O)NC3CCCC3)ccc2Sc2ccc(C)cc21	?	-3.9%
COc1ccc(-n2nc3c(c2NC(=O)C(=O)NCc2ccccc2)CSC3)cc1	7.94µM*	-0.7%
Cc1ccc(-c2nnn(CC(=O)N(c3cccc(O)c3)C(C(=O)NC(C)(C)C)c3cccs3)n2)o1 (stereo not drawn)	6.5%	-7.4%
SMILES	Cruzain inh noDet	Cruzain inh Det
CCOC(=O)c1cc(S(=O)(=O)Nc2ccc(OC(F)(F)F)cc2)[nH]n1	1.9%	-11.1%
C[C@@]12CC(=O)[C@@H]3[C@@H](CCC4=CC(=O)CC[C@]43C)[C@@H]1CC=C2CC(=O)O	8.5%	-4.9%
Cc1cc(-c2csc(N)n2)c(C)n1CCc1ccccc1	3.98µM*	-4.0%
CCOC(=O)c1cccc(NC(=O)C2CCN(S(=O)(=O)c3c(C)noc3/C=C/c3ccc(C)cc3)CC2)c1	-10.7%	-1.3%
O=C1c2ccccc2C(O)N1c1ccc(Cl)cc1 (stereo not drawn)	-27.1%	-2.2%
Cc1cccc(NC(=O)CSc2nc(C)c(CC(=O)c3ccc(Br)cc3)c(C)c2C#N)c1C	12.6µM*	2.9%
CCc1nnc(NC(=O)CSc2nc(-c3ccc(F)cc3)cc(-c3ccccc3)c2C#N)s1	7.94µM*	-0.3%
Cc1ccc(-c2nn(CC(=O)NC3CCCC3)c3c2cnc2ccc(F)cc23)cc1C	9.3%	-1.9%
CC(C)c1ccc(/C=C/C(=O)Nc2nc3ccc([N+](=O)[O-])cc3s2)cc1	3.98µM*	3.9%
CCOc1ccc(C2NC(=O)c3sc(=S)n(-c4ccccc4)c3N2)cc1 (stereo not drawn)	-18.4%	-12.2%
O=C(O)[C@@H]1CCCNC1	-5.8%	5.5%
O=C(CN1C(=O)c2ccccc2C1=O)NCC(=O)OCC(=O)c1ccc(Br)cc1	-9.0%	0.2%
O=C(CSc1nc2c(oc3ccccc32)c(=O)[nH]1)Nc1cccc(Cl)c1	7.94µM*	0.7%
CC1(C)Cc2c(c(N3CCCCC3)[nH]c(=S)c2C#N)CS1	12.6µM*	-1.3%
COc1ccc(OC(=O)c2nc(SCc3ccc(C)cc3)ncc2Cl)cc1	20µM*	-1.4%
COc1ccc2c(c1)c(=O)c(C(=O)c1ccc(Cl)cc1)cn2CC(=O)Nc1ccc2c(c1)OCCO2	-2.3%	2.0%
CCOc1ccc(CNC(=O)c2ccc3nc(CC)c(CC)nc3c2)cc1	-5.7%	3.0%
CC1(C)C2([N+](=O)[O-])CN3CC1([N+](=O)[O-])CN(C2)C31CCCC1	-3.8%	6.0%

Bioassay records (PubChem)
